Drawing on PubChem BioAssay (EPA / NIEHS), this text covers outcome and AC50 for seven compounds.

Inconclusive results are not listed. The source made the active and inactive calls. The calls were made as follows, unless noted: active = hit-call score of the fitted dose curve at least 0.9, where 1 is the maximum; inactive = score below 0.9.

Assay [1] addresses Retinoic acid receptor RXR-alpha (Homo sapiens) (UniProt P19793). Description: ATG_RXRa_TRANS: Attagene TRANS-FACTORIAL HepG2 Assay for human Retinoid X Receptor alpha (RXRa) (AID 2283012; active = hit-call score of the fitted dose curve at least 0.9, where 1 is the maximum). The essentials:
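Read-out: fluorescent reporter-transcript fragments quantified by capillary electrophoresis after RT-PCR. Transiently transfected HepG2 cells carrying GAL4-UAS reporters and NR-GAL4 chimeras were exposed to chemical for 24 h; activity scored as increase over DMSO.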

Read-out in assay [2]: E-selectin (Homo sapiens) (UniProt P16581)
The experiment in a line: BSK_3C_Eselectin: BioMAP Diversity Plus: 3C Assay for Eselectin Biomarker Activity (AID 2283015).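 As to outcome: cell surface E-selectin protein quantified by ELISA 24 h after dosing.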 Conditions: primary human endothelial cells (HUVEC); actives raise or lower the signal. In short, it runs like this: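 ELISA read-out of E-selectin on endothelial monolayers after 24 h chemical treatment. Human umbilical vein primary cells served as the system, with DMSO defining baseline activity for bidirectional fitting.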

Read-out in assay [3]: Interleukin-1 alpha (IL1a), IL1A (gene 3552)
The experiment in a line: BSK_BE3C_IL1a: BioMAP Diversity Plus: BE3C Assay for Interleukin-1 alpha (IL1a) Biomarker Activity (AID 2283016). Conditions: primary human bronchial epithelial cells; actives raise or lower the signal. In short, it runs like this: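 ELISA read-out of IL-1a from human lung bronchial epithelial primary cells, 24 h post-dose. Gain or loss of signal fitted relative to DMSO negative control.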

Read-out in assay [4]: Monocyte Chemoattractant Protein-1 (MCP1), CCL2 (gene 6347)
Description: BSK_3C_MCP1: BioMAP Diversity Plus: 3C Assay for Monocyte Chemoattractant Protein-1 (MCP1) Biomarker Activity (AID 2283017). The note with it: primary human endothelial cells (HUVEC); actives raise or lower the signal. In short, it runs like this: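 ELISA read-out of MCP-1 from human umbilical vein endothelial cell cultures harvested 24 h post-dosing. Gain or loss of signal was fitted relative to DMSO.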

Read-out in assay [5]: Monocyte Chemoattractant Protein-1 (MCP1), CCL2 (gene 6347)
Description: BSK_4H_MCP1: BioMAP Diversity Plus: 4H Assay for Monocyte Chemoattractant Protein-1 (MCP1) Biomarker Activity (AID 2283018). The note with it: primary human endothelial cells (HUVEC); actives raise or lower the signal. The essentials: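 HUVEC primary cells, 24 h post-dose, MCP-1 by ELISA. Gain or loss of signal fitted bidirectionally vs DMSO baseline. Cytotoxicity: SRB stain (0.1% after 10% TCA fixation), read 560 nm, parallel cultures.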

Read-out in assay [6]: Human Leukocyte Antigen - DR isotype (HLADR), HLA-DRA (gene 3122)
The experiment in a line: BSK_3C_HLADR: BioMAP Diversity Plus: 3C Assay for Human Leukocyte Antigen - DR isotype (HLADR) Biomarker Activity (AID 2283019). The note with it: primary human endothelial cells (HUVEC); actives raise or lower the signal. The essentials: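 ELISA readout of surface HLA-DR on human umbilical vein endothelium, taken 24 h after chemical treatment. Gain- and loss-of-signal were both fitted relative to DMSO.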

Read-out in assay [7]: Interleukin-8 (IL8), CXCL8 (gene 3576)
The experiment in a line: BSK_3C_IL8: BioMAP Diversity Plus: 3C Assay for Interleukin-8 (IL8) Biomarker Activity (AID 2283020). Conditions: primary human endothelial cells (HUVEC); actives raise or lower the signal. In short, it runs like this:
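HUVEC, 3C stimulation; 24 h compound exposure; IL-8 read by ELISA; gain or loss of signal fitted relative to DMSO control.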

Read-out in assay [8]: Monokine induced gamma interferon (MIG), CXCL9 (gene 4283)
Description: BSK_3C_MIG: BioMAP Diversity Plus: 3C Assay for Monokine induced gamma interferon (MIG) Biomarker Activity (AID 2283021). The note with it: primary human endothelial cells (HUVEC); actives raise or lower the signal. The essentials:
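HUVEC, 3C system; 24 h chemical exposure; MIG by ELISA; bidirectional fit vs DMSO baseline.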

A short description of assay [9]: BSK_3C_SRB: Viability Assessment in the BioMAP Diversity Plus: 3C Assay (AID 2283023).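 Also: fitted both ways against DMSO so a hit may be signal rise or drop.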 Conditions: primary human endothelial cells (HUVEC). In short, it runs like this:
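Absorbance at 560 nm of sulforhodamine B-stained (0.1%) total protein served as a cytotoxicity readout in human umbilical vein endothelial cells, 24 h after chemical treatment. Signal was fitted bidirectionally relative to DMSO.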

Read-out in assay [10]: Matrix Metallopeptidase 1 (MMP1), MMP1 (gene 4312)
Description: BSK_BE3C_MMP1: BioMAP Diversity Plus: BE3C Assay for Matrix Metallopeptidase 1 (MMP1) Biomarker Activity (AID 2283024). Conditions: primary human bronchial epithelial cells; actives raise or lower the signal. The essentials: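 ELISA read-out of MMP1 in human lung bronchial epithelial primary cultures, 24 h post-dose; bidirectional curve fit vs DMSO baseline, gain or loss of signal scored.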

Assay [11] can be described thus: BSK_3C_Vis: BioMAP Diversity Plus: 3C Assay for Morphology Visualization (AID 2283025).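 Also: fitted both ways so gain or loss versus DMSO counts.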 The note with it: primary human endothelial cells (HUVEC). The essentials: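 HUVEC, 3C system; light microscopy of morphology at 24 h post-dose. Bidirectional fit vs DMSO baseline. Secondary readout, background-control function.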
Read-out in assay [12]: Pselectin, SELP (gene 6403)
Description: BSK_4H_Pselectin: BioMAP Diversity Plus: 4H Assay for Pselectin Biomarker Activity (AID 2283026). The note with it: primary human endothelial cells (HUVEC); actives raise or lower the signal. In short, it runs like this: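 HUVEC, 24 h chemical exposure; P-selectin read by ELISA. Bidirectional curve fit vs DMSO baseline; gain or loss of signal scored.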

A short description of assay [13]: BSK_4H_SRB: Viability Assessment in the BioMAP Diversity Plus: 4H Assay (AID 2283027).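 Also: cells exposed to compound for 24 h before staining.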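 As to AC50: curves fitted both ways versus DMSO so AC50 may be loss or gain.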 Conditions: primary human endothelial cells (HUVEC). In short, it runs like this:
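HUVEC, 24 h post-dose; 10% TCA fix, 0.1% SRB stain, A560 nm. Total protein = overt cytotoxicity, parallel to biomarker read. Bidirectional fit vs DMSO baseline.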

Assay [14] in a line: BSK_BE3C_SRB: Viability Assessment in the BioMAP Diversity Plus: BE3C Assay (AID 2283028). Conditions: primary human bronchial epithelial cells. In short, it runs like this:
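Cells (human bronchial epithelial, primary) are treated with chemicals, and after 24 h the parallel cultures are fixed in 10% TCA. These are then stained with 0.1% SRB and read at 560 nm. Gain or loss of signal is fitted relative to DMSO.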

Read-out in assay [15]: Thrombomodulin, THBD (gene 7056)
The experiment in a line: BSK_3C_Thrombomodulin: BioMAP Diversity Plus: 3C Assay for Thrombomodulin Biomarker Activity (AID 2283029). The note with it: primary human endothelial cells (HUVEC); actives raise or lower the signal. In short, it runs like this:
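HUVEC, 3C conditions; compound 24 h; thrombomodulin by ELISA; bidirectional curve fit vs DMSO baseline; parallel SRB total-protein staining for cytotoxicity.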

Read-out in assay [16]: Urokinase-type plasminogen activator receptor (uPAR), PLAUR (gene 5329)
The experiment in a line: BSK_4H_uPAR: BioMAP Diversity Plus: 4H Assay for Urokinase-type plasminogen activator receptor (uPAR) Biomarker Activity (AID 2283030). Conditions: primary human endothelial cells (HUVEC); actives raise or lower the signal. In short, it runs like this:
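Cell-surface uPAR ELISA signal, measured 24 h after dosing human umbilical vein endothelial cells, was analyzed with bidirectional fitting relative to DMSO. Parallel SRB staining of total protein tracked overt cytotoxicity.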

Read-out in assay [17]: Vascular endothelial growth factor receptor 2 (Homo sapiens) (UniProt P35968)
Description: BSK_4H_VEGFRII: BioMAP Diversity Plus: 4H Assay for Vascular endothelial growth factor receptor 2 (VEGFR2) Biomarker Activity (AID 2283031). Conditions: primary human endothelial cells (HUVEC); actives raise or lower the signal. In short, it runs like this:
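ELISA read-out of VEGFRII in primary human umbilical vein endothelium, taken 24 h after chemical treatment. Responses are expressed relative to DMSO, with bidirectional fitting.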

Assay [18] addresses human Retinoid X Receptor beta (RXRb), RXRB (gene 6257) (UniProt P28702). Description: ATG_RXRb_TRANS: Attagene TRANS-FACTORIAL HepG2 Assay for human Retinoid X Receptor beta (RXRb) (AID 2283013; active = hit-call score of the fitted dose curve at least 0.9, where 1 is the maximum). In short, it runs like this: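 Read-out: reporter mRNA induction via RT-PCR plus capillary electrophoresis fluorescence, analysed as signal increase relative to DMSO. Cells were human HepG2, transiently transfected with GAL4-UAS reporter constructs and chimeric receptor-Gal4 fusions, dosed for 24 h.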

Assay [19] deals with human Vitamin D Receptor (VDR), VDR (gene 7421) (UniProt P11473). The experiment in a line: ATG_VDR_TRANS: Attagene TRANS-FACTORIAL HepG2 Assay for human Vitamin D Receptor (VDR) (AID 2283022; active = hit-call score of the fitted dose curve at least 0.9, where 1 is the maximum). The essentials: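 Steps: transfect HepG2 with GAL4-UAS-driven reporter constructs; dose compounds 24 h; isolate RNA, reverse-transcribe, PCR-amplify with 6-FAM-labelled primer extension and HpaI digestion; quantify fragments by capillary electrophoresis relative to DMSO.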
Chain of human Vitamin D Receptor (VDR), VDR (gene 7421) (P11473 whole entry, looked up, the tested form may be a part): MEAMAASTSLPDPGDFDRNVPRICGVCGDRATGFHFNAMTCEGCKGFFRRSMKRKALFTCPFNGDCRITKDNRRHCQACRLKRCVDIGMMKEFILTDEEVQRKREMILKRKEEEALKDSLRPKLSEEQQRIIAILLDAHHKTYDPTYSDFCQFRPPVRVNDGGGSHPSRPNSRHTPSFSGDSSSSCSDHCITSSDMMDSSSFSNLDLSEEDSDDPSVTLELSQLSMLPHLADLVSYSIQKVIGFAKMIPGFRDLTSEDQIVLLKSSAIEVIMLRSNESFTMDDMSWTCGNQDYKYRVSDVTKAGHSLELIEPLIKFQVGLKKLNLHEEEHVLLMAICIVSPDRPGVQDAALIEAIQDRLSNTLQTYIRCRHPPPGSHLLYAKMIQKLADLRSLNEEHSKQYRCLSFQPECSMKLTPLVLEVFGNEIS

In assay [20] the target is human Thyroid Receptor alpha (THRa1), THRA (gene 7067) (UniProt P10827). The experiment in a line: ATG_THRa1_TRANS: Attagene TRANS-FACTORIAL HepG2 Assay for human Thyroid Receptor alpha (THRa1) (AID 2283014; active = hit-call score of the fitted dose curve at least 0.9, where 1 is the maximum). The essentials: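 Reporter transcript induction, read by capillary electrophoresis of 6-FAM-labelled RT-PCR products, reflects activity of a transfected THRa1-Gal4 fusion in HepG2 liver cells. Cells were dosed for 24 h; activity was fitted in the positive direction against DMSO.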
Chain of human Thyroid Receptor alpha (THRa1), THRA (gene 7067) (P10827 whole entry, looked up, the tested form may be a part): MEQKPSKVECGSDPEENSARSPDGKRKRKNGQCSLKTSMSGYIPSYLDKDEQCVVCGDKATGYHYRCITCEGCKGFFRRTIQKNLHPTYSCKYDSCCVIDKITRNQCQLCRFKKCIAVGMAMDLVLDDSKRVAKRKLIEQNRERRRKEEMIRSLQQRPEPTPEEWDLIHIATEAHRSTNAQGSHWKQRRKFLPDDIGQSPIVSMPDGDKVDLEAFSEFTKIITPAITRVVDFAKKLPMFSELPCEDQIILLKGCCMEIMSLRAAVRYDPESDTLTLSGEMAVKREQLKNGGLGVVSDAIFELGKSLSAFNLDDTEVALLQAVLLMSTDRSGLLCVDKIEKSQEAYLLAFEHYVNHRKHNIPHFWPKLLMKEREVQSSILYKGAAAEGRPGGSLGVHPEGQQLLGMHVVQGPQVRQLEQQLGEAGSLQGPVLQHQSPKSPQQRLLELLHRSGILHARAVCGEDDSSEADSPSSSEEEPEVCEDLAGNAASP

Chain of E-selectin (Homo sapiens) (P16581 whole entry, looked up): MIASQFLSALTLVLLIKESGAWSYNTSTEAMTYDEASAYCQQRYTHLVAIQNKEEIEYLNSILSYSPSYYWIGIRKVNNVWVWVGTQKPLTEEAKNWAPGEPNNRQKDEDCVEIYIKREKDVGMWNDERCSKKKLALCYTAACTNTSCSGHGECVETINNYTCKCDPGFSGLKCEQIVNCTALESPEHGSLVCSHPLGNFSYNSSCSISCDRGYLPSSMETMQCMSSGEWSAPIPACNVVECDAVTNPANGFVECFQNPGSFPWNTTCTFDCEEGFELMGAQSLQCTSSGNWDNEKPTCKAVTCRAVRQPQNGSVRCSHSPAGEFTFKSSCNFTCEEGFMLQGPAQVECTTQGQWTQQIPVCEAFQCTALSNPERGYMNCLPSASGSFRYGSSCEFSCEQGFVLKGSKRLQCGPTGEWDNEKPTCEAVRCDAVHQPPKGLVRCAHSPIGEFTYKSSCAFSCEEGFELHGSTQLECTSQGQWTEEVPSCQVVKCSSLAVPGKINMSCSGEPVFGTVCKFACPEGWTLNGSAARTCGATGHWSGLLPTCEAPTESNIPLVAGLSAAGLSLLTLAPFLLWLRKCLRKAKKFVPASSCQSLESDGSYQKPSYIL
Chain of human Retinoid X Receptor beta (RXRb), RXRB (gene 6257) (P28702 whole entry, looked up, the tested form may be a part): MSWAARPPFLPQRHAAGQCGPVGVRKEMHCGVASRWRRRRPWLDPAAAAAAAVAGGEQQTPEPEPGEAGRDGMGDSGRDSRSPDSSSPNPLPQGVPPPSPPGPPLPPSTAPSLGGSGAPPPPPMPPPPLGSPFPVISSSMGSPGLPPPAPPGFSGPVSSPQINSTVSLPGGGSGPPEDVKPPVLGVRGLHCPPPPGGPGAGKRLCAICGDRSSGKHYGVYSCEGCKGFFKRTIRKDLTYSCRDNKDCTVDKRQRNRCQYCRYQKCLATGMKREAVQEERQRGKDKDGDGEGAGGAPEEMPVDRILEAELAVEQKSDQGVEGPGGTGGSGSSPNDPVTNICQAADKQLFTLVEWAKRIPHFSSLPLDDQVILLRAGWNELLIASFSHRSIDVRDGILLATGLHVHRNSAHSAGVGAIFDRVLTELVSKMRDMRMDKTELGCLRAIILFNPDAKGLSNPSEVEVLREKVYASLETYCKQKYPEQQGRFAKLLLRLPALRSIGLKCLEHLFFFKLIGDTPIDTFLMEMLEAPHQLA
Chain of Retinoic acid receptor RXR-alpha (Homo sapiens) (P19793 whole entry, looked up, the tested form may be a part): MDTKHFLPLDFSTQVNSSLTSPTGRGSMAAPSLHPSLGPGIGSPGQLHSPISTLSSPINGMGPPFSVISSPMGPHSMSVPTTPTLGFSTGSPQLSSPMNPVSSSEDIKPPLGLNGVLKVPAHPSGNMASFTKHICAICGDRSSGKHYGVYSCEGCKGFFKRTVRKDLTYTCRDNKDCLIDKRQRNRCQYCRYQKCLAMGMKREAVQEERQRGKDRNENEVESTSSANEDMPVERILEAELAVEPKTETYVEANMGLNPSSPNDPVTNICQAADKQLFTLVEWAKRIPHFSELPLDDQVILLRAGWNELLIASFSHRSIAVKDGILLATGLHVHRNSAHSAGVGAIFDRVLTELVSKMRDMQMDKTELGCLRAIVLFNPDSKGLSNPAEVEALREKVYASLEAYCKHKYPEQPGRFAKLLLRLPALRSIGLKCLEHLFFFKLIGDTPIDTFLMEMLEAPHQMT

`Cc1ccc(N)c(N)c1`: the compound was classed as inactive in assay [1], in assay [3], in assay [4], in assay [5], in assay [8] and in [9]. In addition, the outcome in [10], in assay [11], in assay [12], in [14], in assay [15] and in assay [16] was inactive. The outcome in [17] was inactive. Further, the AC50 was 6.22 µM (active) in assay [2], 7.53 µM (active) in [6], 3.17 µM (active) in assay [7] and 4.08 µM (active) in [13].
Consider `OCCOCCO`, for which the call in assay [1], in [18], in assay [2], in assay [3], in [4] and in [5] was inactive. For the same compound, the result in assay [6], in assay [7], in assay [8], in [9], in [10] and in assay [11] was inactive. Further, the result in assay [13], in [14], in assay [15], in [16] and in assay [17] was inactive.
On to `c1ccc(N=Nc2ccccc2)cc1`, for which the result in assay [1], in assay [18], in [2], in assay [3], in [4] and in assay [5] was inactive. Also, the outcome in [6], in assay [7], in [8], in assay [19], in assay [9] and in assay [10] was inactive. Besides, the result in assay [11], in assay [13], in [14], in [15], in [16] and in assay [17] was inactive.
With `OCCCBr`, the outcome in [18], in [20], in [2], in assay [3], in assay [4] and in assay [5] was inactive. The result in assay [6], in assay [7], in assay [8], in [19], in [9] and in assay [10] was inactive. For the same compound, the outcome in assay [11], in assay [12], in assay [13], in [14], in [15] and in [16] was inactive. For the same compound, the result in assay [17] was inactive.
Turning to `CCCCC(CC)COC(=O)c1ccc(C(=O)OCC(CC)CCCC)c(C(=O)OCC(CC)CCCC)c1` (stereo not drawn), the compound was called inactive in assay [1], in assay [2], in assay [3], in assay [4], in assay [5] and in assay [6]. Further, the result in assay [7], in assay [8], in assay [19], in assay [9], in [10] and in [11] was inactive. Besides, the outcome in [13], in assay [14], in [15], in assay [16] and in assay [17] was inactive.
Regarding `CN(C)c1ccccc1`, the result in assay [1], in assay [20], in assay [2], in [3], in assay [4] and in [5] was inactive. Besides, the result in [6], in assay [7], in assay [8], in assay [19], in assay [9] and in [10] was inactive. The outcome in [11], in assay [13], in assay [14], in assay [15], in assay [16] and in [17] was inactive.
Turning to `CCN(CC)CCO`, the result in assay [1], in assay [18], in assay [2], in [3], in assay [4] and in assay [5] was inactive. In addition, the result in assay [6], in assay [7], in assay [8], in assay [9], in assay [10] and in [11] was inactive. Moreover, the result in assay [13], in [14], in assay [15], in [16] and in assay [17] was inactive.

The AC50 is the midpoint of the concentration-response curve, whichever way the signal moves.
